Screening data: PubChem, several laboratories
This is a sample that favours compounds with a hit; in the whole collection about 12% have one here.
KCC2 mod = KCC2 cotransporter modulators, thallium flux, primary screen, cell-based, HEK293 KCC2, FluoZin-2 fluorescence, MLSMR | AID 1456, 2008 | 2.2% of 190,000 active | KCC2 cells, thallium flux FluoZin-2 fluorescence | B-score of Tl+ flux slope (higher = more flux/activation; lower = inhibition) at 10 µM;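 active means thallium flux slope and its plate-corrected score both differing from the plate sample mean at a set confidence after two filtering rounds, in either direction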;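 further: slope of fluorescence scaled to starting intensity during 10 to 20 s after thallium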
Target sequence (Q9H2X9 whole entry, looked up): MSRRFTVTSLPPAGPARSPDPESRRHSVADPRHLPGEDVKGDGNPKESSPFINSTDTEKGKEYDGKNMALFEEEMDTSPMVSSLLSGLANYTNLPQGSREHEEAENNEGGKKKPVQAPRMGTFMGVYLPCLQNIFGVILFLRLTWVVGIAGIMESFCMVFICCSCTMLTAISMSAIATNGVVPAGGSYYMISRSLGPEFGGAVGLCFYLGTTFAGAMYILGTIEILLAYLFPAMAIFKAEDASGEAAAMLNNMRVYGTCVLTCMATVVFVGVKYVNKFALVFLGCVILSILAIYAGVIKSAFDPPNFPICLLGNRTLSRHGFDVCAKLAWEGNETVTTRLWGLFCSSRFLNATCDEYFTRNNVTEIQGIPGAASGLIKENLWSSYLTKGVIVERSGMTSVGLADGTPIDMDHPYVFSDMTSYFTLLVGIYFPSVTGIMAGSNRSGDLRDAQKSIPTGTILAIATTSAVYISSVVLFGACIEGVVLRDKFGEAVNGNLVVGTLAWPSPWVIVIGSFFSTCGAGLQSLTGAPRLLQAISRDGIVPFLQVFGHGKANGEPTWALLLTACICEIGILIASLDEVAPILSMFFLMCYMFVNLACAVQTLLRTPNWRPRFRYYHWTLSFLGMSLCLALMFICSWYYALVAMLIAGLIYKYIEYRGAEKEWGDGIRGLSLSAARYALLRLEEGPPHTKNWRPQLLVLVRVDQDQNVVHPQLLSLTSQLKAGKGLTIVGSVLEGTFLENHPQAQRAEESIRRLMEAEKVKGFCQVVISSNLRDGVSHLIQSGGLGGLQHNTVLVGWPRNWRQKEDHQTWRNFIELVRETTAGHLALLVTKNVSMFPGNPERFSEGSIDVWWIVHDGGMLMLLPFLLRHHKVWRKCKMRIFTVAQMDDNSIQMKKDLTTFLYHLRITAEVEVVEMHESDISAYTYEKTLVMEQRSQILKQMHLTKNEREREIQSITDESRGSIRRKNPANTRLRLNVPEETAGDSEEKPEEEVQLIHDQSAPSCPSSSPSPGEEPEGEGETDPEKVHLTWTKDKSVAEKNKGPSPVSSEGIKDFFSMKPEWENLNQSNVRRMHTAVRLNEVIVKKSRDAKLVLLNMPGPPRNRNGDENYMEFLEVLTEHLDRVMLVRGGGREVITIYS
Calpain2 inh = inhibitors of pig calpain II, primary screen, biochemical, fluorogenic peptide substrate, 1536-well | purified calpain II, 30 min | inhibition, % at 16 µM | 0.37% of 220,000 active | AID 1236, 2008;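 active means inhibition above about 50%, limit read from the data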
ROMK primary = ROMK potassium channel modulators, primary screen, cell-based, thallium flux, MLSMR library; ATP-sensitive inward rectifier potassium channel 1 (Homo sapiens), P48048; Tet-inducible ROMK, thallium flux fluorescence; actives lie on both sides; B-score at 10 µM; 2% of 130,000 active; AID 1918, 2009;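 active means signal ratio slope over the read window, or its plate-corrected B-score, at least 3 SD from the plate mean, either direction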;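 further: B-score of the F/F0 ratio slope over 7 to 12 s after thallium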
L major viab = Leishmania major promastigote growth inhibition, primary screen | Leishmania major promastigotes, resazurin fluorescence viability | inhibition, % at 10 µM | 9% of 200,000 active | AID 1063, 2008; in the data active means inhibition above about 50%;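 further: promastigotes grown with compound for 44 hours at 28 °C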
WT yeast gro inh = growth inhibition of WT strain, primary screen, mitochondrial fusion inhibitor project, WT and mutant strains, chemical genetic. mitochondrial fusion phenotypic screen. inhibition, % at 10 µM. 2.1% of 190,000 active; in the data active means inhibition above about 58%; tested in S. cerevisiae
KCC2 sec1 = KCC2 modulators in sodium-free buffer, confirmation, cell-based, HEK293 KCC2, thallium flux, secondary assay; shares compounds with KCC2 mod; FluoZin2 fluorescence; active compounds read high; normalised thallium flux (F/F0 slope) at 10 µM; 15% of 3,700 active; AID 1713, 2009;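 active means thallium flux slope above the same plate's solvent-only control mean plus 3 SD; inconclusive means the two replicate wells disagree; inactive means no significant difference from solvent-only control wells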
KCC2 bumet counter = thallium flux persisting under bumetanide in KCC2 cells, confirmation, counter-screen for KCC2 modulator project, cell-based, HEK293 KCC2, FluoZin2, secondary assay 3. shares compounds with KCC2 mod. 49% of 3,700 active. normalized thallium flux at 10 µM. HEK293-KCC2 + bumetanide/ouabain; active compounds read high. AID 1714, 2009;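 active means thallium entry rate above the same plate's blocked-transporter control wells by more than 3 SD; inconclusive means the two repeat wells disagree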;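 further: raw slope of fluorescence over initial fluorescence between 10 and 20 s after thallium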
KCC2 sec2 = KCC2 modulators without ouabain present, confirmation, cell-based, HEK293 KCC2, thallium flux, FluoZin2, secondary assay 2; shares compounds with KCC2 mod; thallium flux FluoZin2 fluorescence; actives lie on both sides; F/F0 rise rate, 10–20 s post-thallium; normalized thallium flux at 10 µM; 23% of 3,700 active;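 active means thallium flux slope more than 3 SD above or below the plate's solvent-only control mean, mostly below; inconclusive means the two repeat wells disagreed; inactive means no significant shift from solvent-only controls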;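 further: raw slope with 0.1% DMSO as baseline and bumetanide as block control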
HEK counter1 = thallium flux modulation in parental HEK cells, confirmation, counter-screen for KCC2 modulator project, cell-based, counterscreen 1; HEK293 parental cells, thallium flux FluoZin2, ouabain; baseline-ratio fluorescence slope, 10–20 s after thallium; 46% of 3,700 active; shares compounds with KCC2 mod; AID 1716, 2009; thallium flux rate (normalised fluorescence) at 10 µM;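 active means thallium flux rate significantly above the same plate's solvent-only control wells, beyond their mean plus 3 SD; inconclusive means the two replicate wells gave conflicting results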
KCC2 ouabain = KCC2 inhibitors and activators, ouabain retest, confirmation, HEK-KCC2 cells | HEK293-KCC2, thallium flux FluoZin2 fluorescence; bidirectional: low = inhibitor, high = activator | 48% of 3,700 active | raw Tl+ flux slope (below DMSO = inhibition, above = activation) at 10 µM | shares compounds with KCC2 mod;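 active means thallium flux slope beyond 3 SD from same-plate DMSO control mean in most replicates, usually higher, sometimes lower; inconclusive means repeat tests gave conflicting results; inactive means no significant difference from controls in most replicates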;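 further: slope of initial-normalized fluorescence between seconds 10 and 20 after thallium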
HEK counter2 = native HEK Tl+ uptake effects, second counter-screen – HEK cells, counterscreen 2, counter-screen for KCC2 modulator project, confirmation; shares compounds with KCC2 mod; HEK293 parental, thallium flux FluoZin-2 fluorescence slope; thallium flux slope at 10 µM; 33% of 3,700 active;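 active means thallium flux slope above the same plate's solvent-control mean plus 3 SD in both duplicate wells; inconclusive means duplicate wells that disagreed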;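 further: run without ouabain in cells lacking the KCC2 cotransporter; slope of fluorescence scaled to its starting value between 10 and 20 s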
An asterisk follows results filed as active; ? = inconclusive; · = no result shown.

SMILES | KCC2 mod | Calpain2 inh | ROMK primary | L major viab | WT yeast gro inh | KCC2 sec1 | KCC2 bumet counter | KCC2 sec2 | HEK counter1 | KCC2 ouabain | HEK counter2
CC(C)(C)c1ccc(C(=O)c2c[nH]c(C(=O)O)c2)cc1 | -0.52 | -8 | 0.0064 | -5 | -1 | · | · | · | · | · | ·
CCOC(=O)C1CCN(C(=O)c2cccnc2Oc2ccc(Cl)cc2)CC1 | -0.015 | 26 | 0.46 | · | · | · | · | · | · | · | ·
C#CC[N+]1(CC#Cc2ccccc2)CCCCC1 | -0.86 | -30 | · | -1 | -2 | · | · | · | · | · | ·
c1ccc2c(c1)nc(NCc1ccc3c(c1)OCO3)n2CCN1CCOCC1 | -0.39 | -14 | -0.81 | 3 | -1 | · | · | · | · | · | ·
O=C1C2CCCCC2C(=O)N1c1ccc(NC2CCN(Cc3ccccc3)CC2)c([N+](=O)[O-])c1 (centres undefined) | -8.5* | 84* | -2.7 | -5 | -7 | 0.011 | 0.0077* | 0.026* | 0.0078 | 0.014* | 0.011
CCSC1=C(C#N)C2(CCCCC2)C(C#N)=C(N)N1 | -4.1* | 22 | · | 20 | -5 | 0.0074 | 0.0054 | 0.03 | ? | 0.019 | 0.0093
O=C(O)/C(=C\c1ccc(-c2ccc(F)cc2)o1)c1ccccc1 | -7* | -56 | 1.6 | -3 | -21 | 0.0073 | 0.008* | 0.031 | 0.0074 | 0.016* | 0.01
CCN(CC)CCNC(=O)C12CC3CC(CC(C3)C1)C2 | 1.3 | 21 | -0.39 | -3 | 17 | · | · | · | · | · | ·
COc1ccc(NC(=O)c2cc(C)nc3ccccc23)cc1S(=O)(=O)Nc1ccccc1Cl | 0.05 | -12 | 0.58 | 1 | 2 | · | · | · | · | · | ·
COc1ccc(C2C(C(N)=O)=C(C)Nc3nc(-c4ccccc4)nn32)cc1OC (centres undefined) | 5.5* | 15 | · | -10 | 9 | 0.0069 | ? | 0.029 | 0.0082 | 0.019 | ?
O=C(NC(=S)NCCC1=CCCCC1)c1ccco1 | 79* | 13 | -0.15 | 10 | 45 | 0.034* | 0.16* | 0.046* | ? | 0.11* | 0.037*
Cn1c(-c2ccccn2)[n+](C)c2ccccc21 | -0.33 | -21 | · | -1 | 0 | · | · | · | · | · | ·
COc1cccc(C(C(=O)NC(C)(C)C)N(Cc2ccco2)C(=O)CCC(=O)Nc2cc(C)on2)c1OC (centres undefined) | -0.1 | 35 | -0.76 | -6 | 18 | · | · | · | · | · | ·
COc1ccc(OCC(=O)Nc2cc(-c3nn(C)c(=O)c4ccccc34)ccc2OC)cc1 | -0.28 | -9 | · | 8 | -18 | · | · | · | · | · | ·
O=C(NC(=S)Nc1ccc2c(c1)OCCO2)c1ccco1 | 100* | -3 | · | · | · | 0.023* | 0.1* | 0.04 | 0.083* | 0.07* | 0.042*
CN(C)CCCN(C(=O)COc1ccccc1)c1nc2c(F)cccc2s1 | -0.26 | 5 | -0.34 | -4 | 12 | · | · | · | · | · | ·
CCOC(=O)c1c(C)c(/C=N/Nc2ccccc2)n(C)c1C | -1.1 | 29 | 0.44 | 16 | 0 | · | · | · | · | · | ·
